Potency and viability data for 10 molecules are collected here from PubChem BioAssay (NCATS).

The target of experiment [1] is Aldehyde dehydrogenase, mitochondrial (Homo sapiens) (UniProt P05091). In words: qHTS for Inhibitors of the Aldehyde Dehydrogenase Family (ALDH2) Primary screen (AID 2061308). Further: nearly all actives have a fitted effect of over 55% in size. Further: potency means the concentration at half of the fitted maximal effect.
In experiment [2] the target is Retinaldehyde dehydrogenase 3 (Homo sapiens) (UniProt P47895). In words: qHTS for Inhibitors of the Aldehyde Dehydrogenase Family (ALDH1A3) Validation screen (AID 2061312). Further: on the % scale 0 is the no-effect control and ±100 the full control effect; nearly all actives have a fitted effect of over 45% in size. Background: qHTS replaces the single test concentration by a dilution series.
The target is the same in experiment [3]. In words: qHTS for Inhibitors of the Aldehyde Dehydrogenase Family (ALDH1A3) Primary screen (AID 2061315).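 Further: plate controls were DMSO vehicle for no effect and reference inhibitor for full effect.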
The nature of experiment [4]: BET inhibitor-based combinations targeting novel dependencies in MECOM-rearranged (r) AML: SET-2 cell line (AID 2202231). Further: nearly all actives have a fitted effect of over 35% in size. Further: potency means the concentration at half of the fitted maximal effect.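 On viability: plate controls were DMSO treated cells for no effect and wells without cells for full effect.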 The settings on record: SET-2 AML cells viability, CellTiter-Glo luminescence, 48 h; viability: stronger effect = lower value, concentration not given here. The gist of the method: (§1)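 Readout: CellTiter-Glo luminescence. Exposure: 48 h, 11 concentrations, 500 cells/well. Metric: AUC and within-line Z-AUC after DMSO/empty-well normalization.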
For orientation: ATP-based viability assays read luminescence as a measure of living cells.

The nature of experiment [5]: BET inhibitor-based combinations targeting novel dependencies in MECOM-rearranged (r) AML: OCI-AML3 cell line (AID 2202232). Further: potency means the concentration at half of the fitted maximal effect; nearly all actives have a fitted effect of over 35% in size. The settings on record: Potency: OCI-AML3 viability. The procedure, abridged:
as §1

The nature of experiment [6]: BET inhibitor-based combinations targeting novel dependencies in MECOM-rearranged (r) AML: MV-4-11 cell line (AID 2202233). Further: potency means the concentration at half of the fitted maximal effect; nearly all actives have a fitted effect of over 45% in size. The procedure, abridged:
(§2)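 Seeding density was 500 cells/well, and drug exposure lasted 48 hr under standard culture conditions. Read-out used CellTiter-Glo reagent with a 15 min room-temperature incubation before luminescence measurement; AUC and Z-AUC summarize the normalized responses.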

The nature of experiment [7]: BET inhibitor-based combinations targeting novel dependencies in MECOM-rearranged (r) AML: HNT-34 cell line (AID 2202234). Further: potency means the concentration at half of the fitted maximal effect; nearly all actives have a fitted effect of over 35% in size. The procedure, abridged: as §2
Experiment [8] in a line: BET inhibitor-based combinations targeting novel dependencies in MECOM-rearranged (r) AML: UCSD-AML1 cell line (AID 2202235).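 Further: series mostly up to about 46 µM; plate controls were DMSO vehicle wells for no effect and blank wells for full effect; nearly all actives have a fitted effect of over 40% in size.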 The procedure, abridged: as §2
The nature of experiment [9]: BET inhibitor-based combinations targeting novel dependencies in MECOM-rearranged (r) AML: AML-191 cell line (AID 2202236; further: potency means the concentration at half of the fitted maximal effect; nearly all actives have a fitted effect of over 35% in size). The procedure, abridged:
as §1

Experiment [10] in a line: BET inhibitor-based combinations targeting novel dependencies in MECOM-rearranged (r) AML: AML-194 cell line (AID 2202237; further: nearly all actives have a fitted effect of over 40% in size; further: potency means the concentration at half of the fitted maximal effect). The gist of the method: as §1
Experiment [11] concerns the target Retinal dehydrogenase 2 (Homo sapiens) (UniProt O94788). In words: qHTS for Inhibitors of the Aldehyde Dehydrogenase Family (ALDH1A2) Confirmation screens (AID 2061314). Further: potency means the concentration at half of the fitted maximal effect; nearly all actives have a fitted effect of over 65% in size.

Records with an inconclusive call do not appear. Values without a mark were called inactive. Activity calls are given as the source filed them. The call rests on the fitted dose curve; in most records, active means well fitted curve in the direction sought with a large enough effect; inconclusive means small, poorly fitted or top-dose-only effect, or another doubt; inactive means no such curve, though single readings can be large; an effect the other way counts as inactive or inconclusive.

As to `COc1cc2c(cc1-c1c(C)noc1C)ncc1[nH]c(=O)n(C(C)c3ccccn3)c12` (centres undefined), the Potency entry in experiment [1], in [2] and in [3] was “inactive” throughout.
As for `CCOC(=O)[C@@H](N)Cc1ccc(-c2cc(O[C@H](c3ccc(Cl)cc3-n3ccc(C)n3)C(F)(F)F)nc(N)n2)cc1`, the Potency result in experiment [1], in experiment [2], in [3] and in experiment [8] was “inactive” in each case. The Potency was 26.3 µM (active) in experiment [4]; 11.8 µM (active) in experiment [5]; 9.34 µM (active) in [6]; 23.5 µM (active) in experiment [7]; 23.5 µM (active) in [9]; 26.3 µM (active) in experiment [10].
For `CC1CCN(C(c2ccc(F)cc2)c2ccc(C(C)C(=O)O)cc2-c2ccc(C(F)(F)F)cc2)CC1` (centres undefined), the Potency result in [1], in experiment [2] and in [3] was “inactive” each time.
On to `COc1cc(C(=O)O)ccc1NC(=O)C1NC(CC(C)(C)C)C(C#N)(c2ccc(Cl)cc2F)C1c1cccc(Cl)c1F` (centres undefined), for which the Potency entry in experiment [1], in experiment [2] and in [3] was “inactive” in each case.
As for `CCCc1[nH]nc2c1C(c1cc(Cl)cc(Cl)c1O)C(C#N)=C(N)O2` (centres undefined), the Potency entry in experiment [1], in [2] and in [3] was “inactive” throughout.
As for `CN(C)CC(=O)Nc1ccc2[nH]c(=O)c3ccccc3c2c1`, the Potency result in experiment [1], in experiment [2] and in experiment [3] was “inactive” in each case.
On to `N#Cc1c(-c2ccc(Cl)cc2)no[n+]1[O-]`, for which the Potency in experiment [1] is 7.94 µM (active); in experiment [11] it was 10.1 µM (active). In addition, the Potency entry in experiment [3] was “inactive”.
The matching figures for `CC(=O)Nc1ccc(-c2csc(N3CCC(C(N)=O)CC3)n2)cc1`: “inactive”, 22.5 µM (active) and “inactive”.
Broadly, the viability is a per cent measure of how many cells are alive, often set against a control. As to `Cc1cnc(-c2ccccc2C(C)C)nc1NCc1ccc(-n2ccnn2)cc1`, the Potency result in experiment [1], in experiment [2], in [3], in experiment [8] and in experiment [10] was “inactive” each time. Further, the viability in [4] was 86.2%.
Consider `CC(=O)NC(c1ccco1)c1cc(Cl)c2ccc(Cl)nc2c1O` (centres undefined), for which the Potency result in [1] was “inactive”. Moreover, the Potency in [11] was 6.34 µM (active).
